The values below come from PMC7862700, “An all-to-all approach to the identification of sequence-specific readers for epigenetic DNA modifications on cytosine”.

Common to all, as to assay: DAPPL (digital affinity profiling via proximity ligation, sequencing); 10 mM Tris-HCl pH 7.5, 50 mM NaCl, 1 mM DTT, 4% glycerol, room temperature, 30 min; GST-TFs on glutathione beads, 16-mer random dsDNA library, 0.1% formaldehyde crosslink after washing; high values mean tight binding
The target in assay [1] is T1, FEV (Homo sapiens, UniProt Q99581 1-238).
T1 sequence: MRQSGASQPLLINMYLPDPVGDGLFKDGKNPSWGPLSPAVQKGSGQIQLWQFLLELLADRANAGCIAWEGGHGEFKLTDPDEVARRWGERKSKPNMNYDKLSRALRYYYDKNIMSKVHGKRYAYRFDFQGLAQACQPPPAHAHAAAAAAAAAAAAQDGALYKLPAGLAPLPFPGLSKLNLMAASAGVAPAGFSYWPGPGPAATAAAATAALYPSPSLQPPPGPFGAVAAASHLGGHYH
As to conditions: protein: recombinant; tags: N-terminal GST; dsDNA, one strand shown. Put shortly:
(§1)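 GST fusions of human transcription factors were expressed in yeast and captured with glutathione beads. Once given DNA barcodes and pooled alongside a tag-only sample, they were incubated for 30 min at room temperature with 200 nmole of a random double-stranded 16-mer DNA library in Tris/NaCl/DTT/glycerol buffer, then washed, crosslinked (0.1% formaldehyde), proximity-ligated, PCR-amplified and sequenced on an Illumina NextSeq500. The binding signal of each hexamer is its read frequency for a factor divided by its frequency for the tag-only sample.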

Assay [2] concerns the target ETV5 (Homo sapiens, UniProt P41161 1-510). The note with it: protein: recombinant; tags: N-terminal GST; dsDNA, one strand shown. Put shortly:
as §1

Assay [3] addresses HSF1 (Homo sapiens, UniProt Q00613 1-529). The note with it: protein: recombinant; tags: N-terminal GST; chain copies: 3; dsDNA, one strand shown. Put shortly:
as §1

The target in assay [4] is T2, SPIC (Homo sapiens, UniProt Q8N5J4 1-248).
T2 sequence: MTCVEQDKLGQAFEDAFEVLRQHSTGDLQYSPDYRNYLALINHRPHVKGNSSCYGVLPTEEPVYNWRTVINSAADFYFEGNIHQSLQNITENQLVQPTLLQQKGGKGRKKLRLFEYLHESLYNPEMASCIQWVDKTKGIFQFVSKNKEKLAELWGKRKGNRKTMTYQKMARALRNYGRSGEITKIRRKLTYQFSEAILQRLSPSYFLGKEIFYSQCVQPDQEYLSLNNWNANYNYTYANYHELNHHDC
As to conditions: protein: recombinant; tags: N-terminal GST; dsDNA, one strand shown. Put shortly:
as §1

For assay [5], the target named is ELF4 (Homo sapiens, UniProt Q99607 1-663). The note with it: protein: recombinant; tags: N-terminal GST; dsDNA, one strand shown. The essentials:
as §1

Assay [6] concerns the target T3, ELK4 (Homo sapiens, UniProt P28324-2 1-405).
T3 sequence: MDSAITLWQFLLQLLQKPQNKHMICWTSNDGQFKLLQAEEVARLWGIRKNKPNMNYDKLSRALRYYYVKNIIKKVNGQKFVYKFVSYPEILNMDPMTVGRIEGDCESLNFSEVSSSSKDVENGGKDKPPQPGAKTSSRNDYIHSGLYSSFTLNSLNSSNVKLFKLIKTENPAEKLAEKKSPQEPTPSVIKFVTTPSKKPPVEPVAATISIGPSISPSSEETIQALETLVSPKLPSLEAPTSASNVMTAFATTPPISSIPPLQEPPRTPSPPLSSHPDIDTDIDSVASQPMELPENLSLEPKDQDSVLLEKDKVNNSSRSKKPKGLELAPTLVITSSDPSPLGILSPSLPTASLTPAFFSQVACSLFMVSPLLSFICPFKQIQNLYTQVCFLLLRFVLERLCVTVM
As to conditions: protein: recombinant; tags: N-terminal GST; dsDNA, one strand shown. The essentials:
as §1

In assay [7] the target is T4, ETV2 (Homo sapiens, UniProt O00321 1-342).
T4 sequence: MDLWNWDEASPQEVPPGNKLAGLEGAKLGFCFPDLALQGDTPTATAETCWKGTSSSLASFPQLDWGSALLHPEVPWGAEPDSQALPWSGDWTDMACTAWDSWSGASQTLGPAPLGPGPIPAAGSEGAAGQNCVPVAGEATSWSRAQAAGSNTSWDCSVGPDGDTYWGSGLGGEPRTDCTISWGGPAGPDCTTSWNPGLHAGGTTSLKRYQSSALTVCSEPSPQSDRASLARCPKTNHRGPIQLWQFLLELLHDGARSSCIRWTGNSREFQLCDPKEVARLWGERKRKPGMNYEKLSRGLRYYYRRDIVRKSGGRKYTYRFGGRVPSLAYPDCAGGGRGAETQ
The note with it: protein: recombinant; tags: N-terminal GST; dsDNA, one strand shown. The essentials: as §1

The target of assay [8] is T5, ELF3 (Homo sapiens, UniProt P78545 1-371).
T5 sequence: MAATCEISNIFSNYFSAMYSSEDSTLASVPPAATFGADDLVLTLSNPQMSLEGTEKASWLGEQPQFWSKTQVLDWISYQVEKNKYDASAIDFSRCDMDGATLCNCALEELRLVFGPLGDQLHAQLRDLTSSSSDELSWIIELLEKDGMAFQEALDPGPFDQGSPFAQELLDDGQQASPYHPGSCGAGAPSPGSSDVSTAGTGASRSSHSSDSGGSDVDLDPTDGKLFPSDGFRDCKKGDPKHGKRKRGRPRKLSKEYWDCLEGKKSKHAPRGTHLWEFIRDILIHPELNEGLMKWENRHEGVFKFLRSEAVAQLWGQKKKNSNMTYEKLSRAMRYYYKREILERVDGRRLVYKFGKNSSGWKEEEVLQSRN
The note with it: protein: recombinant; tags: N-terminal GST; dsDNA, one strand shown. The essentials: as §1

The target of assay [9] is CRX (Homo sapiens, UniProt O43186 1-299). The note with it: protein: recombinant; tags: N-terminal GST; dsDNA, one strand shown. The essentials: as §1
The target in assay [10] is ETV1 (Homo sapiens, UniProt P50549 1-477). The note with it: protein: recombinant; tags: N-terminal GST; dsDNA, one strand shown. The essentials: as §1
The target in assay [11] is T6, ERF (Homo sapiens, UniProt P50548 1-548).
T6 sequence: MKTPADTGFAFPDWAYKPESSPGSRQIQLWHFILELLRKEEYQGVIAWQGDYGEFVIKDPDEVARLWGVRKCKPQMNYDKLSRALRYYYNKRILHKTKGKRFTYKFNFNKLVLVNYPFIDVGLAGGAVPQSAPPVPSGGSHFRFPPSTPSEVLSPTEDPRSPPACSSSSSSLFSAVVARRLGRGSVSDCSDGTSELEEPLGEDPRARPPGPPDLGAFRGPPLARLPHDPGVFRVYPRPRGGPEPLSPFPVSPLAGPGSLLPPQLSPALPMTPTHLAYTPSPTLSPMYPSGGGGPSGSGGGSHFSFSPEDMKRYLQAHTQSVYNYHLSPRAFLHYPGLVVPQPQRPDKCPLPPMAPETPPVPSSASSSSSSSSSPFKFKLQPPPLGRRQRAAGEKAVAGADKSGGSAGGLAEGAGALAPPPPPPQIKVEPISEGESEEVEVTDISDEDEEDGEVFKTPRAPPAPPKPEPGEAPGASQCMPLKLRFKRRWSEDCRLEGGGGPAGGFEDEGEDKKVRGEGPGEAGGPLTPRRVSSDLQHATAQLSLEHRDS
The note with it: protein: recombinant; tags: N-terminal GST; dsDNA, one strand shown. Put shortly: as §1

Assay [12] addresses T7, ETV3L (Homo sapiens, UniProt Q6ZN32 1-361).
T7 sequence: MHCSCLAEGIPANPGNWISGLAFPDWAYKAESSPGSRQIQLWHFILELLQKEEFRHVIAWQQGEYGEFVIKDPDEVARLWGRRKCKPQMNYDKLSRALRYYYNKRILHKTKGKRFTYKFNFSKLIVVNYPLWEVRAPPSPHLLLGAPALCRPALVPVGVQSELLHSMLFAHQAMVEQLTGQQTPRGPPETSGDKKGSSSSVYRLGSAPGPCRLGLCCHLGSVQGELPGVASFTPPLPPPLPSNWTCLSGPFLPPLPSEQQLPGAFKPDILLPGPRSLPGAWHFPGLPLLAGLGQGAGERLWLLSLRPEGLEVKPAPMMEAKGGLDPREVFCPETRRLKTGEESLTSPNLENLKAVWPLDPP
The note with it: protein: recombinant; tags: N-terminal GST; dsDNA, one strand shown. Put shortly: as §1

The target of assay [13] is T8, ETS2 (Homo sapiens, UniProt P15036 1-469).
T8 sequence: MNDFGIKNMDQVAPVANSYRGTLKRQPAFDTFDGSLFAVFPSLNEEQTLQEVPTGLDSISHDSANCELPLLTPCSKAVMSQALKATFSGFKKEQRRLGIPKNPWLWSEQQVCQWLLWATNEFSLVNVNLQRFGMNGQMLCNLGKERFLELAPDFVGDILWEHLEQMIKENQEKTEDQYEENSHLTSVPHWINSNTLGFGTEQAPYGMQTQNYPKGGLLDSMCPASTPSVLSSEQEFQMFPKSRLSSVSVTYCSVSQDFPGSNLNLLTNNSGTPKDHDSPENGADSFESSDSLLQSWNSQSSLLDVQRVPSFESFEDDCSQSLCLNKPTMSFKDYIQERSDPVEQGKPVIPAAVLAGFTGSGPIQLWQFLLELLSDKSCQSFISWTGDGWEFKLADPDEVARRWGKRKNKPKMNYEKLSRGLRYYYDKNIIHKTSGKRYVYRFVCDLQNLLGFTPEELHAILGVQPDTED
As to conditions: protein: recombinant; tags: N-terminal GST; dsDNA, one strand shown. The essentials: as §1

Assay [14] has as its target T9, SPDEF (Homo sapiens, UniProt O95238 1-335).
T9 sequence: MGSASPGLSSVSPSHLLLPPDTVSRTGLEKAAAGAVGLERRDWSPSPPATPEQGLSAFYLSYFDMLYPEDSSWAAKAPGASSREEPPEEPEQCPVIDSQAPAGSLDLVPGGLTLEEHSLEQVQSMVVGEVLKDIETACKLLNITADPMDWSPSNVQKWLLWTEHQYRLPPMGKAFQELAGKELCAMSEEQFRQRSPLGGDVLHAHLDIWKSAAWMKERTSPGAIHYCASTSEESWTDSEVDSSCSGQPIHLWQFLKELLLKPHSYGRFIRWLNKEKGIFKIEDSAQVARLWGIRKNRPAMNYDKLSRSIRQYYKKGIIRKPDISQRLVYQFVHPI
The note with it: protein: recombinant; tags: N-terminal GST; dsDNA, one strand shown. Put shortly:
as §1

In assay [15] the target is T10, ETV7 (Homo sapiens, UniProt Q9Y603 1-341).
T10 sequence: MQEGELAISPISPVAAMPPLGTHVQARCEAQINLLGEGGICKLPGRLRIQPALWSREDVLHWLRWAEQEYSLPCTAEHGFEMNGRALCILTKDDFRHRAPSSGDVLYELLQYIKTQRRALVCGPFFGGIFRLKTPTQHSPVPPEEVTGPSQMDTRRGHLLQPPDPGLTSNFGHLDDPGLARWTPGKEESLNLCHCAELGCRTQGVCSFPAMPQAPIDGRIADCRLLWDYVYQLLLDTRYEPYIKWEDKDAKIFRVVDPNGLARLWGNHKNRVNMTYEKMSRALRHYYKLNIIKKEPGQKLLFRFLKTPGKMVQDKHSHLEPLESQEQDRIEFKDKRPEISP
As to conditions: protein: recombinant; tags: N-terminal GST; dsDNA, one strand shown. Put shortly:
as §1

Assay [16] deals with T11, ELF5 (Homo sapiens, UniProt Q9UKW6-2 1-255).
T11 sequence: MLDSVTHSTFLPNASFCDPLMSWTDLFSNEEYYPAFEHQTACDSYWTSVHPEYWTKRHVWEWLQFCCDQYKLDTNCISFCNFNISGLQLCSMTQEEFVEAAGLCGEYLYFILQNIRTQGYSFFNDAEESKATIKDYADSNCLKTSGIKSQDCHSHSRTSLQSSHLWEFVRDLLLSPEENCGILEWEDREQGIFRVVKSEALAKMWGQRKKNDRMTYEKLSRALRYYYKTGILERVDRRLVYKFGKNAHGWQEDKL
As to conditions: protein: recombinant; tags: N-terminal GST; dsDNA, one strand shown. The essentials:
as §1

In assay [17] the target is T12, ETV3 (Homo sapiens, UniProt P41162-2 1-143).
T12 sequence: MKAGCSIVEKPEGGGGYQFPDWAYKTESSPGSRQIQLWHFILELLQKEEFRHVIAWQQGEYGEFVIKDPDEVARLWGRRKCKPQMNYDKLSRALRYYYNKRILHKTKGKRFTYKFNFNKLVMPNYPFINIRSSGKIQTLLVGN
The note with it: protein: recombinant; tags: N-terminal GST; dsDNA, one strand shown. The essentials: as §1

Assay [18] concerns the target ETV6 (Homo sapiens, UniProt P41212 1-452). The note with it: protein: recombinant; tags: N-terminal GST; dsDNA, one strand shown. Put shortly: as §1

HSF1, sequence (Q00613 whole entry): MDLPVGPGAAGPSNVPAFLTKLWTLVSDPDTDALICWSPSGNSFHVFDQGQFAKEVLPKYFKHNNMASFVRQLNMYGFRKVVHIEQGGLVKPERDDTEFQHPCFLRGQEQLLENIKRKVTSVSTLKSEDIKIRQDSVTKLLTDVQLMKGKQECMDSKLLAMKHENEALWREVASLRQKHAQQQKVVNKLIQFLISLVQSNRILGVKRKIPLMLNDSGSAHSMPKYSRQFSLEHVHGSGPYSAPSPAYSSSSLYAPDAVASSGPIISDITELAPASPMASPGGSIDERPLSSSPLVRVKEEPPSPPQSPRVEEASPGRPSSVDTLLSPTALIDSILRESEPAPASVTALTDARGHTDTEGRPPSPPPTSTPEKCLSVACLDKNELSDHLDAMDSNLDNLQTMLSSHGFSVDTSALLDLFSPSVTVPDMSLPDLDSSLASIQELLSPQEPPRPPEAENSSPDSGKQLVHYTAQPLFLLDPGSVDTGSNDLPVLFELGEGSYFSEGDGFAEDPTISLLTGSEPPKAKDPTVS
CRX, sequence (O43186 whole entry): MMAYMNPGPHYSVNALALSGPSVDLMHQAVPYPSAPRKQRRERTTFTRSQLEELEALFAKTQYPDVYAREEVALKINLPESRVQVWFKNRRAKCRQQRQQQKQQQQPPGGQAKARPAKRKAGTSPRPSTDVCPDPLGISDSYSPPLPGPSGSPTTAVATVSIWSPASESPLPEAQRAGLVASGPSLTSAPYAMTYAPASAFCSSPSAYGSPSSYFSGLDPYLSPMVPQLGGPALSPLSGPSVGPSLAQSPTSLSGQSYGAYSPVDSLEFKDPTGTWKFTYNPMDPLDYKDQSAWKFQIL
ETV6, sequence (P41212 whole entry): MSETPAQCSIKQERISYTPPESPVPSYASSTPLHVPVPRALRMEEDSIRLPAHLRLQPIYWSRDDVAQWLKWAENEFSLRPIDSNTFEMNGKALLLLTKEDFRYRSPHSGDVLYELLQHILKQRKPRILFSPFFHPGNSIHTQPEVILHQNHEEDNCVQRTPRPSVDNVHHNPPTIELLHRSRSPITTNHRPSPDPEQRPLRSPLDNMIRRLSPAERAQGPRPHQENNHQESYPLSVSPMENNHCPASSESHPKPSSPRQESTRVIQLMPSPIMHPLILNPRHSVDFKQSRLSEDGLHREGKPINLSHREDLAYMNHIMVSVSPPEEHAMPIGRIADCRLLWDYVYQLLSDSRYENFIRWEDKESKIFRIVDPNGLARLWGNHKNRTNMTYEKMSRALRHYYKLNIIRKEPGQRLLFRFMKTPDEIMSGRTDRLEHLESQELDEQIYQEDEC
ELF4, sequence (Q99607 whole entry): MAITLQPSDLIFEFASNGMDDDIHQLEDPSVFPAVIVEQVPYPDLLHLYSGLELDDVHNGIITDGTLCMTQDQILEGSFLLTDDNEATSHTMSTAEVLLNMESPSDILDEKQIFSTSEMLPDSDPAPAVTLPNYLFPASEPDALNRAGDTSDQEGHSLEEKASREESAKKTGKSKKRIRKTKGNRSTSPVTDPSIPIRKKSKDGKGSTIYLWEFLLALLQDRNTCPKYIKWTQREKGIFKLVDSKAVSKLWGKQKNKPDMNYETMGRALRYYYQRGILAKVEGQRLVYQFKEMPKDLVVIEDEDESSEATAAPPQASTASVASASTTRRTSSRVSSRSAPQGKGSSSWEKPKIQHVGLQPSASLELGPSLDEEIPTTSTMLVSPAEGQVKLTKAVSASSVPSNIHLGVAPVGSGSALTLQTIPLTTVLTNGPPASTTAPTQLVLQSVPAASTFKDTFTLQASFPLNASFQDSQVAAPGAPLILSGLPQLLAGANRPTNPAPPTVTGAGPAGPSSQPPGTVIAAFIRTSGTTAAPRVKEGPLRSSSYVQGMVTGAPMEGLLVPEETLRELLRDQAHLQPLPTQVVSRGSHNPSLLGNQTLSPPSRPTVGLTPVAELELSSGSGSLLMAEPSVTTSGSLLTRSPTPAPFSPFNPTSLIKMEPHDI
ETV1, sequence (P50549 whole entry): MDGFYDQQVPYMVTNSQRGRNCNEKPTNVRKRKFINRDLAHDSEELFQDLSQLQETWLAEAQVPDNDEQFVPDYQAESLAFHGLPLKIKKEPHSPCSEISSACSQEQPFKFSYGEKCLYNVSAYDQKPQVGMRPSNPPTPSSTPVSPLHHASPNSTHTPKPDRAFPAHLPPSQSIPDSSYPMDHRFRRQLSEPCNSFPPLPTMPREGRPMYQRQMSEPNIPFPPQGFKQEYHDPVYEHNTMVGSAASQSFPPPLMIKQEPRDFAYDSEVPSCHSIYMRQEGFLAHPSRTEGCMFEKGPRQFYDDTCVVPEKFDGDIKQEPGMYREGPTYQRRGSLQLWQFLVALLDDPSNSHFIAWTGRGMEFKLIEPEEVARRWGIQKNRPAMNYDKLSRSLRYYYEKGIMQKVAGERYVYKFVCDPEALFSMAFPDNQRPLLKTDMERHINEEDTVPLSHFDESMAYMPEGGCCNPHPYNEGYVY
ETV5, sequence (P41161 whole entry): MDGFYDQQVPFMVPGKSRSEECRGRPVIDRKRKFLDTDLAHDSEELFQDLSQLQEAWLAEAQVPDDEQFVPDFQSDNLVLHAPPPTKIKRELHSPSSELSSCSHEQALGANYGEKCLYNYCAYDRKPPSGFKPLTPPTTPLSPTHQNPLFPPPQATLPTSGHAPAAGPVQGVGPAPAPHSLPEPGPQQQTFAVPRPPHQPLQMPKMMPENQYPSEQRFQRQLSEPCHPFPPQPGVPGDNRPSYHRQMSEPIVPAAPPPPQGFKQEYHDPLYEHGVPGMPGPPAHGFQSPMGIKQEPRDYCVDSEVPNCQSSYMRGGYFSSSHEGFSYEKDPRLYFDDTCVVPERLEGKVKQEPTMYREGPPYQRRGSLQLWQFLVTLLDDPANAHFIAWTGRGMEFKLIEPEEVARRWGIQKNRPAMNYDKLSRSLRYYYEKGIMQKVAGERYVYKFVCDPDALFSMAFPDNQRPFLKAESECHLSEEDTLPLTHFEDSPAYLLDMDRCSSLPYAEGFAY

Take CTTCAA: the binding signal in [1] was 1.33 fold enrichment (6-mer frequency, TF over GST control); in [2], 1.28 fold enrichment (6-mer frequency, TF over GST control); in assay [3], 1.38 fold enrichment (6-mer frequency, TF over GST control); in assay [4], 1.32 fold enrichment (6-mer frequency, TF over GST control); in assay [5], 1.29 fold enrichment (6-mer frequency, TF over GST control); in assay [6], 1.52 fold enrichment (6-mer frequency, TF over GST control). In addition, the binding signal in [7] is 1.46 fold enrichment (6-mer frequency, TF over GST control); in assay [8], 1.37 fold enrichment (6-mer frequency, TF over GST control); in assay [9], 1.22 fold enrichment (6-mer frequency, TF over GST control); in assay [10] it was 1.36 fold enrichment (6-mer frequency, TF over GST control); in assay [11], 1.41 fold enrichment (6-mer frequency, TF over GST control); in assay [12], 1.3 fold enrichment (6-mer frequency, TF over GST control). Moreover, the binding signal in assay [13] was 1.25 fold enrichment (6-mer frequency, TF over GST control); in assay [14], 1.34 fold enrichment (6-mer frequency, TF over GST control); in assay [15], 1.27 fold enrichment (6-mer frequency, TF over GST control); in [16], 1.32 fold enrichment (6-mer frequency, TF over GST control); in assay [17] it was 1.29 fold enrichment (6-mer frequency, TF over GST control); in assay [18] it was 1.39 fold enrichment (6-mer frequency, TF over GST control).
